Bioassay records as filed in PubChem.
aSyn UTR act: Activators via SNCA 5'UTR binding, MLPCN; alpha-synuclein 5'UTR reporter, activators screen; activity score, % (tested at 7.5 µM), hits read low; 300,000 tested, 7.1% active; AID 1814, 2009; in the data active means activity score below about -60%
Numbers stand for hits; n = inactive. Only a sample is shown.

SMILES	aSyn UTR act
COc1ccc(S(=O)(=O)N2CCN(c3ccccn3)CC2)cc1[N+](=O)[O-]	n
CC(=O)Nc1ccc(N/C=C/C(=O)c2ccccc2)cc1	-255.2
COc1cc(C)c(C(C)C)cc1S(=O)(=O)n1cnc(C)c1	n
CC1CC1c1ccc(/C=C(\C#N)C(=O)Nc2ccc(Cl)cc2)o1 (stereo not given)	-328
CCc1cc(C(=O)NNC(=S)Nc2cccc(C)c2)cs1	-129.8
COc1ccc2c(c1)Cc1sc(NC(=O)c3cccs3)nc1-2	-242.4
N#C/C(=C/C=C/c1ccccc1)C(=O)Nc1ccccc1	-109
CCN(CC)CC#CC(OC)(c1ccccc1)c1ccccc1	-81
Cc1ccc(C(=O)N2c3ccccc3CC2C)o1 (stereo not given)	-92
CC(C)(C)c1nnc(N/N=C/c2cc(Br)ccc2O)n(N)c1=O	n
O=[N+]([O-])c1ccccc1N/N=C\c1ccccc1Cl	-209
O=C(N/N=C/C=C\c1ccco1)c1cccs1	-152
Cc1ccc(/C=N/Nc2ccc(C(=O)O)cc2)o1	-69.5
Cc1cc(C(=O)NCCC2=CCCCC2)c(C)o1	-123
Clc1ccc(-c2nnc(-c3ccc(Br)o3)o2)c(Cl)c1	-192.4
CCOc1ccc2nc(NC(=O)c3cnccn3)sc2c1	-127
CSc1ccc2c(c1)C(N1CCN(C)CC1)Cc1ccc(F)cc1S2 (stereo not given)	n
CCn1ccc(C(=O)Nc2ccccc2SC)n1	-175
COc1ccc2nc(SCC(=O)Nc3ccc4c(c3)OCCO4)[nH]c2c1	-63.2
C=CCn1c(-c2ccccc2)c[nH]c1=S	-120.4
Cn1cc(Br)c(C(=O)N/N=C/c2cc3c(cc2Cl)OCO3)n1	-140.3
O=C(Nc1ccccc1C(F)(F)F)c1cc(-c2ccco2)on1	-127
COc1ccc2nc(C)cc(N/N=C/c3ccc(F)cc3)c2c1	n
N#CC1(NC(=O)Cn2ncc(Cl)c(Cl)c2=O)CCCCC1	-206
COc1ccc(C(=O)NC(=S)Nc2nc(C)cc(C)n2)cc1Br	-77
SMILES	aSyn UTR act
Cc1nnc(SCc2ccccc2)nc1-c1ccccc1	-124
CN(C)/C=C/C(=O)c1ccc(Oc2ccccc2)cc1	-136.4
CC(C)CC(=O)N/C(N)=N/c1nc2ccccc2o1	-160
O=C(O)c1ccc(-c2noc(-c3ccccc3Cl)n2)cc1	-97
CN(C(=O)c1ccc(-c2ccccc2)cc1)C1CCCCC1	-127.4
O=c1cc(-c2ccc(O)c(O)c2)oc2cc(O)cc(O)c12	-207
C#CCN(C)CCCOc1ccc(Cl)cc1Cl	-79
CCOC(=O)C1CCN(C(=O)CCCOc2ccccc2)CC1	-120.5
Fc1ccc(-c2nnsc2Sc2ccccn2)cc1	-84
O=C1c2cc(F)ccc2-n2c1nc1ccccc1c2=O	n
CSc1ccccc1OCc1cc(C(=O)N2CCCC(C)C2)no1 (stereo not given)	-134
COc1ccccc1NC1=C(Cl)C(=O)N(c2ccccc2)C1=O	-70
Cc1ccc(OCC(=O)N2CCCCC2)c(Br)c1	-125
c1ccc(-n2nnc3c(N4CCOCC4)ncnc32)cc1	n
OCCNCc1ccc(OCc2ccc(Cl)cc2Cl)cc1	-84
Cc1ccc(CS(=O)(=O)c2ncc(Cl)c(C(=O)Nc3ccc(OC(F)F)cc3)n2)cc1	n
Cc1cc(/C=C2/C(=O)N(C)C(=S)N2C)c(C)n1C1CC1	-140
O=C(CCC1CCCC1)Nc1ccc(Br)cn1	-197
O=C(Nc1ccc(F)cc1)c1cc2ccccc2o1	-153
O=C(Nc1ccc(N2CCOCC2)cc1)c1cn2ccccc2n1	n
COc1cc2c(cc1NC(=O)c1ccc3c(c1)OCO3)oc1ccccc12	-285
COc1ccc2ccccc2c1/C=N/Nc1cccc(C(=O)O)c1	-108
COc1ccc(N2CCN(C(=O)C3(C)CC3(Cl)Cl)CC2)cc1 (stereo not given)	-82
NC(=S)NC(=O)/C=C/c1ccccc1	-111
O=C(CS(=O)(=O)c1c[nH]c2ccccc12)Nc1ccc2c(c1)OCCO2	-85
SMILES	aSyn UTR act
N#Cc1c(N2CCCC(O)C2)nc(N)c2c(N)nc3c(c12)CC(=O)N3C12CC3CC(CC(C3)C1)C2 (stereo not given)	-232.4
O=C(N/N=C/c1ccccc1F)NC12CC3CC(CC(C3)C1)C2	-115
COc1ccccc1NC(=S)Nc1ccc2cn[nH]c2c1	-101.2
O=C(Oc1ccc(-c2nccc(-c3ccccn3)n2)cc1)c1cccc(C(F)(F)F)c1	-140
CC(C)(C)C(=O)/C=C/c1ccc(Oc2ccccc2)cc1	-155
Cc1ccc(-n2c([S-])c(C(=O)Nc3ccc(OC(F)F)cc3)[n+]3ccc(C(=O)NCCO)cc23)cc1C	-72
